Results filed as inconclusive are left out. Active and inactive are the calls of the source. Unless noted, calls come from the whole dose curve; as a rule, active = well fitted curve in the direction sought with a large enough effect in the repeat runs; inconclusive = weak or mixed curves; inactive = no such curve, though single readings can be large; an effect the other way counts as inactive or inconclusive.
How the values were obtained:
[1] = qHTS assay to identify small molecule antagonists of the constitutive androstane receptor (CAR) signaling pathway - cell viability counter screen (AID 1224837); note: nearly all actives have a fitted effect of over 45% in size
Summary of the method: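 Read-out: CellTiter-Fluor fluorescence after 23 hr at 37 C/5% CO2. Cells: HepG2 double-stable for hCAR and CYP2B6-2.2kb. Compounds tested at 15 concentrations in the presence of CITCO, final concentration 50 nM.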

[2] = target: Nuclear receptor subfamily 1 group I member 3 (Homo sapiens) (UniProt Q14994); assay: qHTS assay to identify small molecule antagonists of the constitutive androstane receptor (CAR) signaling pathway (AID 1224838);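 note: HepG2 cells stably expressing hCAR with CYP2B6 luciferase reporter stimulated by CITCO; nearly all actives have a fitted effect of over 40% in size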
Summary of the method: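 Read-out: ONE-Glo luciferase luminescence after 30 min at room temperature. HepG2-CYP2B6-hCAR double-stable cells, compounds in 15-point titration plus 50 nM CITCO final, 24 h at 37 C/5% CO2.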

[3] = target: Nuclear receptor subfamily 1 group I member 3 (Homo sapiens) (UniProt Q14994); assay: qHTS assay to identify small molecule agonists of the constitutive androstane receptor (CAR) signaling pathway (AID 1224839);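 note: HepG2 cells stably carrying human CAR and a CYP2B6 luciferase reporter; nearly all actives have a fitted effect of over 15% in size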
Summary of the method: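 Luminescence read-out (ONE-Glo, 30 min, room temperature) from double-stable HepG2-CYP2B6-hCAR cells exposed 24 h to 15-point compound series in presence of 0.75 uM PK11195 final.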

[4] = qHTS assay to identify small molecule antagonists of the estrogen related receptor signaling pathway with the pleiotropic PPARgamma coactivator (PGC) from Tox21 10K library - cell viability counter screen (AID 1224840; active = well fitted cell-killing curve with a large enough effect in the repeat runs, not every such curve was filed as active; note: nearly all actives have a fitted effect of over 40% in size)
Summary of the method: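 Fluorescence read-out of CellTiter-Fluor viability reagent, added after cells had been exposed to compound in DMSO for 17.5 h at 37 C; 30 min development at 37 C/5% CO2. Cells: PGC/ERR line, 2,000/well.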

[5] = target: Thyrotropin receptor (Homo sapiens) (UniProt P16473); assay: qHTS assay to identify small molecule agonists of the thyroid stimulating hormone receptor (TSHR) signaling pathway (AID 1224843; calls by dose curve; note: nearly all actives have a fitted effect of over 45% in size)
Summary of the method: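 Agonist-mode screen: TSHR HEK293 cells received test chemicals for half an hour at room temperature, then HTRF cAMP detection reagents for one hour prior to fluorescence measurement. Each chemical ran as a 15-concentration series, triplicated.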

[6] = qHTS assay to identify small molecule agonists of the hypoxia (HIF-1) signaling pathway - cell viability counter screen (AID 1224844; calls by dose curve; note: nearly all actives have a fitted effect of over 50% in size)
Summary of the method: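 CellTiter-Glo luminescence read-out, 30 min RT, taken in the same wells as the beta-lactamase HRE reporter assay; HRE-bla ME-180 cells, 0.5% dialyzed FBS, 17 hr compound treatment at 37C, 5% CO2.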

[7] = qHTS assay to identify small molecule agonists of H2AX (AID 1224845; active = well fitted activation curve with a large enough effect in the signal ratio in the repeat runs, not every such curve was filed as active; the % refers to the signal ratio)
Summary of the method: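 Wild-type CHO-K1 cells, plated overnight, exposed 3hr at 37C to 15 concentrations (0.76% DMSO final). Lysed, then HTRF anti-pH2AX (S139) cryptate and anti-H2AX-d2 antibodies, 24 hr room temperature; 665/620 nm emission read.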

[8] = qHTS assay to identify small molecule agonists of the hypoxia (HIF-1) signaling pathway (AID 1224846; active = well fitted activation curve with a large enough effect in the signal ratio in the repeat runs, not every such curve was filed as active; the % refers to the signal ratio)
Summary of the method: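 Beta-lactamase FRET read-out (CCF4-AM substrate) from ME-180 cells carrying an HRE-driven bla reporter, after 17 hrs compound exposure at 37C/5% CO2. Cells were seeded at 2,000 per well in 0.5% dialyzed FBS medium and preincubated 5 hrs.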

[9] = qHTS assay to identify small molecule agonists of H2AX - cell viability counter screen (AID 1224847; calls by dose curve; note: top concentration of the series differs between compounds; nearly all actives have a fitted effect of over 30% in size)
Summary of the method: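 CHO-K1 wt, 1000 cells/well, o/n 37C; cpds 15 conc, 3 h 37C, 0.76% DMSO; CellTiter-Glo, 30 min RT, luminescence.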

[10] = qHTS RealTime-Glo MT Cell Viability Assay in HepG2 cells - 24 hour (AID 1224867); note: nearly all actives have a fitted effect of over 50% in size
Summary of the method: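 Tox21 10K library screened in qHTS format on HepG2 cells carrying RealTime-Glo reagents. Compounds were added after a 5 h preincubation, and the luminescent signal from continuous culture was measured repeatedly during 40 h treatment.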

[11] = qHTS RealTime-Glo MT Cell Viability Assay in HEK293 cells - 32 hour (AID 1224868); note: top concentration of the series differs between compounds; nearly all actives have a fitted effect of over 50% in size
Summary of the method: (§1)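 Luminescence generated by NanoLuc from substrate produced by living HEK293 cells served as the viability signal. Each value reflects the reading at its stated time point during continuous 40 h compound exposure at 37 C.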

[12] = A CellTox Green Cytotoxicity Assay to monitor cytotoxicity in HEK293 cells - 0 hour (AID 1224869); note: nearly all actives have a fitted effect of over 50% in size
Summary of the method: (§2)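 Read-out: fluorescence of a cell-impermeant cyanine dye staining DNA of dead cells, proportional to cytotoxicity. HEK293, 600 cells/well with reagent, compound (23 nL DMSO) added after 5 h; reads at 0, 8, 16, 24, 32, 40 h.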

[13] = qHTS RealTime-Glo MT Cell Viability Assay in HepG2 cells - 40 hour (AID 1224870); note: nearly all actives have a fitted effect of over 50% in size
Summary of the method: (§3)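 HepG2 cells (600/well) mixed with RealTime-Glo MT reagent, settled 5 h at 37 C/5% CO2 before compound addition. Nonlytic NanoLuc luminescence from viable-cell prosubstrate reduction read repeatedly during 40 h treatment at 37 C.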

[14] = A CellTox Green Cytotoxicity Assay to monitor cytotoxicity in HEK293 cells - 40 hour (AID 1224871); note: nearly all actives have a fitted effect of over 45% in size
Summary of the method: as §2

[15] = qHTS RealTime-Glo MT Cell Viability Assay in HEK293 cells - 16 hour (AID 1224872)
Summary of the method: as §1

[16] = qHTS RealTime-Glo MT Cell Viability Assay in HepG2 cells - 8 hour (AID 1224873); note: nearly all actives have a fitted effect of over 55% in size
Summary of the method: as §3

[17] = qHTS assay to identify small molecule antagonists of the estrogen related receptor signaling pathway with the pleiotropic PPARgamma coactivator (PGC) from Tox21 10K library (AID 1224841; call rule not given here)
Summary of the method: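 Luminescence read-out (One-Glo luciferase reagent, 30 min at room temperature) from PGC/ERR cells exposed to DMSO-dissolved test compounds for 18 h at 37 C; cells, 2,000 per well, had been preincubated 6 h before compound transfer.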

[18] = qHTS assay to identify small molecule antagonists of the estrogen related receptor (ERR) signaling pathway from Tox21 library (AID 1224848); note: nearly all actives have a fitted effect of over 50% in size
Summary of the method: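 Quantitative high-throughput format: ERR reporter cells (2,000/well) pre-incubated 6 h, treated 18 h at 37 C with compounds in DMSO alongside positive and negative controls, then read by ONE-Glo luminescence.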

[19] = qHTS assay to identify small molecule agonists of the estrogen related receptor (ERR) signaling pathway from Tox21 library (AID 1224849; calls by dose curve; note: nearly all actives have a fitted effect of over 15% in size); conditions: ERR reporter cell line, ONE-Glo luciferase, 18 h; at 92.4 µM (top of the series) unless noted
Summary of the method: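 Luminescence readout (ONE-Glo, 30 min RT) after 18 h compound exposure at 37 C of NTP-supplied ERR reporter cells; cells were plated 6 h before compound addition by pin tool.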

[20] = qHTS assay to identify small molecule agonists of the estrogen related receptor signaling pathway with the pleiotropic PPARgamma coactivator (PGC) from Tox21 10K library (AID 1224842); note: nearly all actives have a fitted effect of over 15% in size
Summary of the method: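 PGC/ERR reporter cell line, 2,000 cells per well, incubated 6 h at 37 C before 23 nL compound in DMSO was added. After 18 h at 37 C, One-Glo luminescence read following 30 min at room temperature.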
% is set by controls: 0 for no effect and ±100 for the full control effect.

Sequence of Thyrotropin receptor (Homo sapiens) (P16473 whole entry, looked up): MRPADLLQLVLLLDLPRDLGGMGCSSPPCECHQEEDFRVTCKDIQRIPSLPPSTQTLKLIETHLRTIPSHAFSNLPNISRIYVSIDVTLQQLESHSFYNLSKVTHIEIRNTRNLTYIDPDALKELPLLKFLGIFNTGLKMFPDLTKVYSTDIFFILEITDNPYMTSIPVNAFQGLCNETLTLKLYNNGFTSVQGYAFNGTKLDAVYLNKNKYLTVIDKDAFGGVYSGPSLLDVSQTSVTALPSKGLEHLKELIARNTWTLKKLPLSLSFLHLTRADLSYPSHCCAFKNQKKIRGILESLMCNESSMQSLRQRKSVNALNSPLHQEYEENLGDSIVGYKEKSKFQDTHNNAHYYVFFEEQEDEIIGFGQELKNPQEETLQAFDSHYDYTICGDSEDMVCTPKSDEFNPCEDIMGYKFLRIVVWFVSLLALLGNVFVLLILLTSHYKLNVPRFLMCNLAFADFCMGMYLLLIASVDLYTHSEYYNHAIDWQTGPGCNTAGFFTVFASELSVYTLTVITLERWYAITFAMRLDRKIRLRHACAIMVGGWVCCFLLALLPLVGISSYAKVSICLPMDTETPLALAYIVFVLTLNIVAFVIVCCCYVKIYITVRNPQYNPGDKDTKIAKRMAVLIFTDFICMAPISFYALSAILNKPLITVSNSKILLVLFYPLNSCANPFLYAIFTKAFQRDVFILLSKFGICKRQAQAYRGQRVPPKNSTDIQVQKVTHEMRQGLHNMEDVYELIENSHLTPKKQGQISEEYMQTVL
Sequence of Nuclear receptor subfamily 1 group I member 3 (Homo sapiens) (Q14994 whole entry, looked up): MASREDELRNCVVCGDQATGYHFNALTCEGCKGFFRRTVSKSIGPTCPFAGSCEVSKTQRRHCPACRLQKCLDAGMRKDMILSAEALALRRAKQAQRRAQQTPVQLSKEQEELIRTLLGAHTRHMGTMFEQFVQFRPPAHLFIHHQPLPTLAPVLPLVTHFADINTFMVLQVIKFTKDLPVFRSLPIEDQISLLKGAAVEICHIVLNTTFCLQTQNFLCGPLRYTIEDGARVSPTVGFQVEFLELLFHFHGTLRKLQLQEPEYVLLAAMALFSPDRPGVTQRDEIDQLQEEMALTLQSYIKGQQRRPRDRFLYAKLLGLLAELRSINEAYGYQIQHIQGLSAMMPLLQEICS

CC(C)(C)C1CCCCC1O (stereo unspecified)
inactive: Potency [1] | Potency [2] | Potency [3] | Potency [4] | Potency [5] | Potency [6] | Potency [7] | outcome [8] | Potency [9] | Potency [10] | Potency [11] | Potency [12] | Potency [13] | Potency [14] | Potency [15] | Potency [16]

CCOc1nc2cccc(C(=O)O)c2n1Cc1ccc(-c2ccccc2-c2nn[nH]n2)cc1
inactive: Potency [1] | Potency [2] | Potency [3] | Potency [4] | Potency [17] | Potency [5] | Potency [6] | Potency [7] | outcome [8] | Potency [9] | Potency [18] | activity change, positive = activation [19] 4.21% [at 42.5 µM] | Potency [10] | Potency [11] | Potency [12] | Potency [13] | Potency [14] | Potency [15] | Potency [16]

CC(=O)OCCc1ccccc1
inactive: Potency [1] | Potency [2] | Potency [3] | Potency [4] | Potency [5] | Potency [6] | Potency [7] | outcome [8] | Potency [9] | Potency [10] | Potency [11] | Potency [12] | Potency [13] | Potency [14] | Potency [15] | Potency [16]

O=[N+]([O-])c1cccc(Cl)c1Cl
inactive: Potency [1] | Potency [2] | Potency [3] | Potency [4] | Potency [17] | Potency [5] | Potency [6] | Potency [7] | outcome [8] | Potency [18] | activity change, positive = activation [19] 2.5% | Potency [10] | Potency [11] | Potency [12] | Potency [13] | Potency [15] | Potency [16]

CCCCCCCCCCCCCCCC(=O)OC/C=C(C)/C=C/C=C(C)/C=C/C1=C(C)CCCC1(C)C
inactive: Potency [1] | Potency [2] | Potency [3] | Potency [4] | Potency [5] | Potency [6] | Potency [7] | outcome [8] | Potency [9] | Potency [10] | Potency [11] | Potency [12] | Potency [13] | Potency [14] | Potency [15] | Potency [16]

CC(C)CC=O
inactive: Potency [1] | Potency [2] | Potency [3] | Potency [4] | Potency [5] | Potency [6] | Potency [7] | outcome [8] | Potency [9] | Potency [10] | Potency [11] | Potency [12] | Potency [13] | Potency [14] | Potency [15] | Potency [16]

CCCCCCc1ccc(N)cc1
inactive: Potency [1] | Potency [2] | Potency [3] | Potency [4] | Potency [17] | Potency [20] | Potency [6] | outcome [8] | activity change, positive = activation [19] -26.6% | Potency [10] | Potency [11] | Potency [12] | Potency [13] | Potency [14] | Potency [15] | Potency [16]

CCN(CC)C(C)CN1c2ccccc2Sc2ccccc21 (stereo unspecified)
inactive: Potency [1] | Potency [2] | Potency [3] | Potency [4] | Potency [5] | Potency [6] | Potency [7] | outcome [8] | Potency [10] | Potency [11] | Potency [12] | Potency [13] | Potency [14] | Potency [15] | Potency [16]

— PubChem BioAssay (Tox21)
